What all share (set-up): species or system human, MV4-11 + K-562 + COLO205 + SK-N-BE2 + OVCAR-8
For one assay, the system named is CDC42BPA. The settings on record: read-out: apparent Kd; compound concentrations: 100 nM and 1000 nM (sheet 'Samples'), CATDS: 4.4382649306469998E-2; n = 1.
A further assay relates to CDC42BPB. As to conditions: read-out: apparent Kd; compound concentrations: 100 nM and 1000 nM (sheet 'Samples'), CATDS: 5.2868246392704099E-2; n = 1.
The next assay relates to CDC7. The settings on record: read-out: apparent Kd; compound concentrations: 100 nM and 1000 nM (sheet 'Samples'), CATDS: 6.9489626335847196E-2; n = 1.
Another assay deals with CLK4. The settings on record: read-out: apparent Kd; compound concentrations: 100 nM and 1000 nM (sheet 'Samples'), CATDS: 5.9316803085408598E-2; n = 1.
The subject of a further assay is GSK3A. The settings on record: read-out: apparent Kd; compound concentrations: 100 nM and 1000 nM (sheet 'Samples'), CATDS: 0.14981802566128199; n = 1.
Another assay concerns GSK3B. The settings on record: read-out: apparent Kd; compound concentrations: 100 nM and 1000 nM (sheet 'Samples'), CATDS: 0.15901528532749901; n = 1.
The subject of another assay is LATS1. As to conditions: read-out: apparent Kd; compound concentrations: 100 nM and 1000 nM (sheet 'Samples'), CATDS: 0.14331063333654301; n = 1.
A further assay has as its system NQO1. The settings on record: read-out: apparent Kd; compound concentrations: 100 nM and 1000 nM (sheet 'Samples'), CATDS: 4.4968257492060203E-2; n = 1.
Another assay concerns PKN1. The settings on record: read-out: apparent Kd, n = 1.
A further assay has as its system PKN2. As to conditions: read-out: apparent Kd; compound concentrations: 100 nM and 1000 nM (sheet 'Samples'), CATDS: 0.153152330435843; n = 1.
A further assay has as its system PKN3. The settings on record: read-out: apparent Kd; compound concentrations: 100 nM and 1000 nM (sheet 'Samples'), CATDS: 4.6811653986635102E-2; n = 1.
In the next assay the test system is ROCK1. As to conditions: read-out: apparent Kd; compound concentrations: 100 nM and 1000 nM (sheet 'Samples'), CATDS: 5.1294364781544602E-2; n = 1.
The test system of the next assay is ROCK2. As to conditions: read-out: apparent Kd; compound concentrations: 100 nM and 1000 nM (sheet 'Samples'), CATDS: 6.2443237217646497E-2; n = 1.
The next assay has as its system RPS6KA5. The settings on record: read-out: apparent Kd; compound concentrations: 100 nM and 1000 nM (sheet 'Samples'), CATDS: 4.9211147170022597E-2; n = 1.
For the next assay, the system named is RPS6KB1. The settings on record: read-out: apparent Kd; compound concentrations: 100 nM and 1000 nM (sheet 'Samples'), CATDS: 0.131217569210515; n = 1.
For another assay, the system named is CAMK2B. As to conditions: read-out: apparent Kd, n = 1.
Another assay concerns CAMK2D. As to conditions: read-out: apparent Kd; compound concentrations: 100 nM and 1000 nM (sheet 'Samples'), CATDS: 0.22355141461127601; n = 1.
The next assay has as its system CAMK2G. The settings on record: read-out: apparent Kd; compound concentrations: 100 nM and 1000 nM (sheet 'Samples'), CATDS: 0.16282933819825701; n = 1.
A further assay relates to MAPK14. The settings on record: read-out: apparent Kd; compound concentrations: 100 nM and 1000 nM (sheet 'Samples'), CATDS: 0.12639229047772599; n = 1.
The subject of the next assay is MAPK1. The settings on record: read-out: apparent Kd; compound concentrations: 100 nM and 1000 nM (sheet 'Samples'), CATDS: 0.13886491205571; n = 1.
The test system of a further assay is MTHFD1. As to conditions: read-out: apparent Kd; compound concentrations: 100 nM and 1000 nM (sheet 'Samples'), CATDS: 0.112540621038884; n = 1.
A further assay relates to STK16. The settings on record: read-out: apparent Kd; compound concentrations: 100 nM and 1000 nM (sheet 'Samples'), CATDS: 0.103320343146107; n = 1.
The next assay has as its system CAMKK2. The settings on record: read-out: apparent Kd; compound concentrations: 100 nM and 1000 nM (sheet 'Samples'), CATDS: 0.352133758471873; n = 1.
The test system of a further assay is EGFR. As to conditions: read-out: apparent Kd; compound concentrations: 100 nM and 1000 nM (sheet 'Samples'), CATDS: 0.86194262245046105; n = 1.
Another assay deals with CDC42. As to conditions: read-out: apparent Kd; compound concentrations:100 nM and 1000 nM (sheet 'Samples'); n = 1.
In another assay the test system is CDK7. As to conditions: read-out: apparent Kd; compound concentrations:100 nM and 1000 nM (sheet 'Samples'); n = 1.
The subject of another assay is ERCC2. As to conditions: read-out: apparent Kd; compound concentrations:100 nM and 1000 nM (sheet 'Samples'); n = 1.
In the next assay the test system is FER. As to conditions: read-out: apparent Kd; compound concentrations:100 nM and 1000 nM (sheet 'Samples'); n = 1.
Another assay has as its system GAK. As to conditions: read-out: apparent Kd; compound concentrations:100 nM and 1000 nM (sheet 'Samples'); n = 1.
In the next assay the test system is HSP90B1. As to conditions: read-out: apparent Kd; compound concentrations:100 nM and 1000 nM (sheet 'Samples'); n = 1.
A further assay relates to TNK2. As to conditions: read-out: apparent Kd; compound concentrations:100 nM and 1000 nM (sheet 'Samples'); n = 1.
The test system of a further assay is CAMK4. The settings on record: read-out: apparent Kd; compound concentrations: 100 nM and 1000 nM (sheet 'Samples'), CATDS: 0.39976270483603599; n = 1.
The subject of another assay is CSNK1A1. As to conditions: read-out: apparent Kd; compound concentrations: 100 nM and 1000 nM (sheet 'Samples'), CATDS: 0.27381506430700697; n = 1.
Another assay relates to RIOK2. As to conditions: read-out: apparent Kd; compound concentrations: 100 nM and 1000 nM (sheet 'Samples'), CATDS: 0.35131899059620803; n = 1.
Another assay concerns PBK. The settings on record: read-out: apparent Kd; compound concentrations:100 nM and 1000 nM (sheet 'Samples'); n = 1.
Where [1] appears, read: compound concentrations:100 nM and 1000 nM (sheet 'Samples').

Molecules are shown by their SMILES. Where two headings read alike, the source gives them in different places.

This is an account of results in publication PMC11062922 (Nature Chemical Biology, 2023).

On to `Nc1nonc1-c1nc2cnccc2n1C1CCCCC1` [SB-734117], for which the potency estimated from few doses in the assay on CDC42BPA is 2000 nM; in the assay on CDC42BPB, 1000 nM; in the assay on CDC7, 446 nM; with CLK4, 693 nM; with GSK3A, 91.8 nM; in the assay on GSK3B it was 83.3 nM. For the same molecule, the potency estimated from few doses with LATS1 was 98.8 nM; in the assay with NQO1 it was 1880 nM; with PKN1 (compound concentrations: 100 nM and 1000 nM (sheet 'Samples'), CATDS: 5.3241919532380499E-2), 977 nM; in the assay on PKN2, 88.5 nM; in the assay with PKN3, 1580 nM; in the assay with ROCK1 it was 1110 nM. Also, the values for the potency estimated from few doses in the assay with ROCK2, with RPS6KA5 and with RPS6KB1 were 596 nM, 1300 nM and 115 nM, respectively.
With `N#Cc1cccc(C(=O)NC2CCN(c3ccnc(Nc4ccc(F)cc4)n3)C2)c1` (stereo not shown) [GSK1379708A], the potency estimated from few doses is 395 nM with CAMK2B (compound concentrations: 100 nM and 1000 nM (sheet 'Samples'), CATDS: 0.21240793687588); 364 nM in the assay with CAMK2D; 631 nM with CAMK2G; 1100 nM with MAPK14; 879 nM with MAPK1; 1500 nM in the assay on MTHFD1. Also, in the assay on STK16, the potency estimated from few doses was 1980 nM.
In the case of `CN(C)C(=O)O[C@H]1CN[C@H](C#Cc2cc3ncnc(Nc4ccc(OCc5cccc(F)c5)c(Cl)c4)c3s2)C1` [GSK182497A], the potency estimated from few doses with CAMKK2 was 2010 nM; with EGFR, 175 nM.
Take `Cc1ccc2c(-c3ccnc(Nc4ccc(C(F)(F)F)cc4)n3)cnn2n1` [GW819776X]: the potency estimated from few doses was 1650 nM in the assay on CDC42; 1750 nM in the assay on CDK7; 898 nM in the assay on ERCC2; 1180 nM in the assay with FER; 1400 nM in the assay with GAK; 99.9 nM in the assay with HSP90B1. In addition, the potency estimated from few doses in the assay on TNK2 was 1050 nM.
Regarding `COc1ccc(C2=C(N3CCc4ccccc43)C(=O)NC2=O)cc1` [SB-361058], the potency estimated from few doses is 1170 nM with CAMK4, 2590 nM in the assay on CSNK1A1 and 1480 nM in the assay on RIOK2.
With `C[C@@H]1CCN(C(=O)CO)C[C@@H]1N(C)c1ncnc2[nH]ccc12` [PFE-PKIS_34], the potency estimated from few doses in the assay on CAMK2B (setting [1]) was 563 nM; in the assay with PBK, 1930 nM; in the assay on PKN1 (setting [1]), 1140 nM.
